In PubChem BioAssay (NCI):
Compounds without any hit were thinned out: in the full panel of roughly 83,000, 20% have a hit.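 How to read the values: 0–100, growth inhibition (40 = 60% inhibited); 0, no net growth; -100 to 0, cell death (-40 = 40% of starting cells died; -100 = all dead).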 Active and inactive are the calls of the source. Rule for the calls: active = growth percent below 10; inactive = the rest.

Tests used:
Test in all cases: NCI-60 one-dose screen, 48 h (100 = growth as untreated, 0 = no growth, -100 = all killed)
Conditions in all cases: 10 µM unless noted
[1] = system: NCI-H23 lung
[2] = system: NCI-H322M lung
[3] = system: HOP-62 NSCLC
[4] = system: NCI-H460 lung
[5] = system: HOP-92 NSCLC
[6] = system: NCI-H522 lung
[7] = system: A549/ATCC NSCLC
[8] = system: 786-0 renal
[9] = system: COLO 205 colon
[10] = system: DU-145 prostate

Measured: growth

O=Cc1c(OCc2cnnn2CC(=O)Nc2ccc(Cl)cc2)ccc2ccccc12
inactive: [1] 101% | [2] 102% | [3] 101% | [4] 104% | [5] 103% | [6] 89.3% | [7] 104% | [8] 100% | [9] 115% | [10] 109%

O=C(CN1C=NC2C(N3CCOCC3)=NC=NC21)c1ccc(Br)cc1 (stereo not given)
inactive: [1] 99.2% | [2] 97.2% | [3] 103% | [4] 99.9% | [5] 106% | [6] 87.2% | [7] 103% | [8] 103% | [9] 112% | [10] 107%

COCCN(C(=O)Cc1cccs1)C(C(=O)NCc1ccc(OC)cc1)c1ccc(C(C)C)cc1 (stereo not given)
inactive: [1] 86.4% | [2] 92.2% | [3] 97.8% | [4] 78.2% | [6] 80.7% | [7] 87.2% | [8] 95% | [9] 104% | [10] 63.5%
active: [5] -3.71%

FC(F)(F)c1cccc(Nc2nc3ccccc3nc2Nc2cccc(C(F)(F)F)c2)c1
inactive: [1] 39.7%
active: [2] -28% | [3] 2.35% | [4] -59.4% | [5] 6.66% | [6] -57.1% | [7] 3.08% | [8] -75.3% | [9] -87.2% | [10] -1.33%

COc1ccc(OC)c(N(CCN2C(=O)c3ccccc3C2=O)C(=O)CCl)c1
active: [3] -3% | [5] -11.4% | [6] -73.3%
inactive: [1] 32.1% | [2] 97.7% | [4] 90.3% | [7] 76% | [8] 38.6% | [9] 80.6% | [10] 86.1%

O=c1c2cc(F)ccc2sc2c(NCCCNCCO)nc3ccc(Cl)cc3c12
inactive: [1] 81.6% | [2] 79.2% | [3] 61% | [5] 36.8% | [6] 49.1% | [7] 57.7% | [8] 58.8% | [10] 37.7%
active: [4] -53.8% | [9] 3.05%

COc1ccc(C2Nc3nc(OC)n(C)c(=O)c3N=C3c4ccccc4C(=O)C32)cc1 (stereo not given)
inactive: [1] 100% | [2] 106% | [3] 91.1% | [4] 97% | [5] 81.9% | [6] 94.8% | [7] 106% | [8] 98.1% | [9] 104% | [10] 89.2%

CN=c1ccc2nc3ccc(N)cc3sc-2c1
inactive: [1] 13.3% | [2] 42% | [3] 29% | [4] 27.6% | [5] 53.5% | [6] 10.5% | [8] 48.8% | [10] 75.3%
active: [7] 9.37% | [9] 1.63%

C1CCN(c2nc(N3CCCCC3)nc(N3CCOCC3)n2)CC1
inactive: [1] 95.7% | [2] 105% | [3] 94.3% | [4] 109% | [5] 112% | [6] 78% | [7] 87% | [8] 97.3% | [9] 107% | [10] 119%

CC(=O)c1ccc(Cc2ccc(C(C)=O)s2)s1
inactive: [1] 103% | [2] 92.1% | [3] 104% | [4] 94.3% | [5] 102% | [6] 95.8% | [7] 105% | [8] 102% | [9] 119% | [10] 113%

NC(CCc1nc2ccccc2c(=O)[nH]1)C(=O)O (stereo not given)
inactive: [1] 105% | [2] 97.8% | [3] 103% | [4] 108% | [5] 108% | [6] 91.7% | [7] 105% | [8] 101% | [9] 115% | [10] 120%

O=C(Nc1ccc(Cl)cc1F)c1cc(I)ccc1O
inactive: [1] 12.1% | [2] 17.8% | [3] 21.9% | [4] 15.7% | [7] 17.6% | [8] 77.2% | [9] 106% | [10] 31.9%
active: [5] -24.6% | [6] -9.32%

O=c1oc2ccc(F)cc2c(=O)n1-c1ccc(Cl)cc1F
active: [1] 4.57% | [2] 7.62% | [3] -5.38% | [4] 3.17% | [5] -14.3% | [6] -16.9% | [7] 3.43% | [8] 1.85%
inactive: [9] 11.7% | [10] 17.1%

O=C(c1nc2ccccc2[nH]1)C1C(c2ccc(F)cc2)C2CC3CCCCC3N2[C@@]12C(=O)Nc1ccc(Cl)cc12 (stereo not given in full)
inactive: [1] 57.2% | [2] 60.6% | [3] 71.8% | [4] 21.4% | [5] 44.2% | [6] 57.3% | [7] 29.3% | [8] 48.3% | [9] 40.3% | [10] 60.5%

O=c1c(-c2nc3ccccc3[nH]2)cc2ccccc2n1Cc1cn(Cc2ccc(F)cc2)nn1
active: [4] -10.7% | [8] -23.2% | [10] -23.5%
inactive: [1] 23.5% | [2] 19.4% | [3] 21.4% | [5] 34.9% | [6] 19.5% | [7] 11.4% | [9] 18.2%

CCOC(=O)c1sc(-c2ccc(OS(=O)(=O)c3ccc(Br)s3)c(C=O)c2)nc1C
inactive: [1] 11.9% | [2] 83.8% | [3] 19.6% | [4] 77.6% | [5] 26.5% | [7] 76.1% | [9] 84.8% | [10] 21.2%
active: [6] -5.7% | [8] 9.63%

O=C(Nc1ccc(I)cc1F)c1cc(Br)ccc1O
inactive: [9] 46.9% | [10] 14.2%
active: [1] 3.44% | [2] 7.16% | [3] -5.03% | [4] 2.62% | [5] -10.8% | [6] -7.93% | [7] 7.17% | [8] 1.97%

N#C/C(=C\c1c(-c2ccccc2)[nH]c2ccccc12)S(=O)(=O)c1ccccc1
inactive: [1] 40.7% | [2] 60% | [3] 39.2% | [4] 16.1% | [5] 53% | [6] 54.9% | [7] 45.5% | [8] 51.3% | [9] 12.8% | [10] 21.2%

O=C(Nc1ccc(N2CCNCC2)cc1)c1[nH]ncc1Nc1cc(C2CC2)ncn1
inactive: [1] 44.3% | [2] 37.6% | [3] 66.4% | [4] 38.9% | [5] 78.1% | [6] 25.2% | [7] 33.2% | [8] 56.7% | [9] 24% | [10] 70.6%

O=c1oc2ccc(-c3ccc(F)cc3F)cc2c(=O)n1-c1cccc(C(F)(F)F)c1
active: [1] 1.75% | [2] 4.41% | [3] 3.5% | [4] 4.14% | [5] -26.6% | [6] -10.7% | [7] 7.26% | [8] 0.874%
inactive: [9] 17.9% | [10] 20.1%

COc1ccc(Cn2c(Br)c3c(c2Br)-c2nc(N)sc2CC3)cc1
active: [6] 2.16%
inactive: [1] 57.3% | [2] 66.6% | [3] 35.5% | [4] 15.7% | [5] 58.5% | [7] 39.1% | [8] 56.8% | [9] 66.9% | [10] 57%

COC(=O)C1(C)COP(=O)(Nc2ccc(OC)cc2)OC1 (stereo not given)
inactive: [1] 102% | [2] 90.3% | [3] 107% | [4] 109% | [5] 109% | [6] 111% | [7] 98% | [8] 99.1% | [9] 109% | [10] 111%

O=Nc1c(O)ccc2ccccc12.O=Nc1c(O)ccc2ccccc12.O=Nc1c([O-])ccc2ccccc12.[Fe+3]
inactive: [1] 87% | [2] 104% | [3] 87.6% | [4] 105% | [5] 94.5% | [6] 103% | [7] 106% | [8] 115% | [9] 103% | [10] 125%

COc1cc(-c2c3c(cn2S(=O)(=O)c2ccccc2)-c2nc(N)sc2CC3)cc(OC)c1OC
active: [4] 6.37% | [9] -1.14% | [10] 0.0609%
inactive: [1] 44% | [2] 41% | [3] 53.5% | [5] 60.2% | [6] 19.9% | [7] 30.7% | [8] 43.4%

COc1ccc(C2C3=C(COC3=O)N(CCO)c3cc4c(cc32)CCC4)cc1 (stereo not given)
inactive: [1] 87.2% | [2] 96.2% | [3] 51.5% | [4] 25.9% | [5] 70.8% | [6] 37.8% | [7] 46.6% | [8] 54.8% | [9] 52.1% | [10] 78.5%

O=C(CCc1nnc2sc(-c3ccc(Cl)cc3Cl)nn12)c1nc2ncccc2[nH]1
inactive: [2] 11.7%
active: [1] -40.7% | [3] 2.87% | [4] -66.8% | [5] -62.1% | [6] -47.9% | [7] 4.78% | [8] -31.5% | [9] -32.5% | [10] -7.95%

O=C(Nc1ccccc1O)c1ccc(Oc2cccc(C(=O)Nc3ccccc3O)c2)cc1
active: [3] 6.43% | [4] 1.59% | [6] -16% | [7] 7.58% | [8] 3.76%
inactive: [1] 25.5% | [2] 25.9% | [5] 31.4% | [9] 93.4% | [10] 12.1%
